High-throughput results (PubChem)
Sampled rows, rich in hits. Any-hit rate of the full collection: about 3.3%.
MBD2 inh: MBD2-methylated oligo binding inhibition; AID 686964; Q9UBB5; TR-FRET, MBD2 binding to methylated oligonucleotide; inhibition, % at 4.4 µM; actives 0.31% (n = 370,000); in the data active = inhibition above about 13%
Target sequence (Q9UBB5 whole entry, looked up): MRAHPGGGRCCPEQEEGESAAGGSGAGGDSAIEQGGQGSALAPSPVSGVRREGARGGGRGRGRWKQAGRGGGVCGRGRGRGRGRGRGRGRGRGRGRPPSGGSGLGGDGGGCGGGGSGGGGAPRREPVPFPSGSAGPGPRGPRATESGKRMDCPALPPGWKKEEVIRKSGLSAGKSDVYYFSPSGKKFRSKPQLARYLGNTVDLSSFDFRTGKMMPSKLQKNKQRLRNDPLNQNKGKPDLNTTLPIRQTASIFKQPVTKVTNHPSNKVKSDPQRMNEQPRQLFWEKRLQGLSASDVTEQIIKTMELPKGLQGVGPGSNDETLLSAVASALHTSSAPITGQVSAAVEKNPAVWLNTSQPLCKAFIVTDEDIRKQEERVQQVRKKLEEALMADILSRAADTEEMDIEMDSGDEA
PRMT1 inh: PRMT1 (human) inhibition, primary screen; Q99873; recombinant PRMT1, activity-based probe fluorescence polarization; inhibition, % at 2.79 µM; actives 1.3% (n = 370,000); AID 652257;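 active = inhibition above about 21% made by adding two undisclosed values, limit read from the data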
PfGluPho inh: PfG6PD (Plasmodium falciparum) enzyme inhibition. PfGluPho enzyme, NADPH resazurin-diaphorase fluorescence. actives 0.78% (n = 350,000). inhibition, % at 20 µM;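 active = inhibition reaching at least a set limit at 20 µM in the primary screen, cut at about 59% in these data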;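 note: 0% = DMSO wells with substrate and 100% = DMSO wells lacking glucose-6-phosphate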
PfM18AAP inh: PfM18AAP enzyme inhibition; recombinant PfM18AAP, H-Glu-NHMec fluorogenic cleavage; inhibition, % at 7.35 µM; actives 1.2% (n = 290,000); AID 1822;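 active = inhibition above the campaign mean inhibition over all tested compounds plus 3 SD, cut at about 28% in these data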;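 note: 0% = plate median of test compound wells and 100% = 2 mM ZnCl2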
UHRF1 MBD2 ctr: human UHRF1 methylated DNA binding inhibitors | AID 687016 | actives 0.75% (n = 370,000) | UHRF1 binding to methylated oligo, TR-FRET | Q96T88 | inhibition, % at 4.4 µM; in the data active = inhibition above about 21%;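 note: UHRF1 SRA domain binding a hemimethylated CpG hairpin DNA probe; 0% = median of test compound wells and 100% = reference inhibitor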
Active calls of the source: *; / = not tested or not shown.

SMILES	MBD2 inh	PRMT1 inh	PfGluPho inh	PfM18AAP inh	UHRF1 MBD2 ctr
CCOc1cc(Br)cc(/C=C2\SC(=Nc3ccccc3)NC2=O)c1O	1	24*	36	7	-4
CC(C)CC(=O)NCCCCc1ccccc1	-2	1	-1	-9	21*
COc1cc2c(c3c1c(=O)c1cccc(F)c1n3C)C=CC(C)(C)O2	-6	3	/	/	-2
O=[N+]([O-])c1cc(S(=O)(=O)Nc2ccccc2)ccc1N1CCN(c2ccc(O)cc2)CC1	-2	8	37	30*	-1
CC1(C(=O)NCc2cccc(C(F)(F)F)c2)CCN1Cc1ccc(-c2ccccc2)o1 (stereo not drawn)	2	22*	/	/	1
Cc1cccc(Nc2ncnc3onc(-c4ccc(F)cc4)c23)c1C	-5	-1	7	3	-1
O=C(NC1CCCCN(Cc2cccc(Cl)c2)C1=O)c1cccs1 (stereo not drawn)	3	-3	/	/	9
CCCCCc1cc(=O)[nH]c(=S)[nH]1	2	1	-1	7	-3
COc1ccc(C=Nc2cccnc2N)cc1	/	/	9	31*	/
CC(C)N(C(=O)[C@H]1C[C@H](CC(=O)NCCCN(C)C)C(=O)N2CCc3c([nH]c4cc(CCC(=O)N(C)C)ccc34)[C@]12C)C(C)C	5	-3	2	/	21*
CCOC(=O)C1=C(CS(=O)(=O)c2ccc(F)c(C)c2)NC(=O)NC1c1ccc(O)c(O)c1 (stereo not drawn)	-5	2	9	75*	4
Cc1ccc(C(=O)Oc2ccc(Br)cc2C(=S)N2CCOCC2)cc1	3	3	7	16	1
COC(=O)c1cccc2c([N+](=O)[O-])c(NC(C)=O)cc(C(=O)OC)c12	4	0	/	/	-3
COC(=O)[C@]12C[C@H](CC(=O)NCC3CCCCC3)C(=O)N(CCC3=CCCCC3)C1=C[C@H](C(C)C)O[C@@H]2C1CC1	3	21	/	/	0
CCOc1ccccc1CNc1nc2ccccc2n1C	-6	-4	13	0	0
CN(C(=O)c1ccccc1OCC(=O)Nc1ccc(Br)cc1)c1ccccc1	-1	1	/	/	0
CC(NS(=O)(=O)c1cn(C)c(=O)n(C)c1=O)c1ccccc1 (stereo not drawn)	9	9	-2	6	24*
C(=N\NCc1ccccc1)/c1ccc2ncccc2c1	4	-2	-3	6	0
O=C1c2cccc3cccc(c23)C(=O)N1Cc1cccnc1	-4	2	-11	7	-1
O=C(Nc1ncc2c(n1)CC(c1ccccc1)CC2=O)c1ccco1 (stereo not drawn)	-1	4	1	8	2
Cc1c(C(C)c2ccccc2O)c2ccccc2n1C (stereo not drawn)	4	10	/	/	-3
CCC(C)(C)NC(=O)C(c1ccc(C)cc1)N(CC1CCCO1)C(=O)CCC(=O)Nc1ccccn1 (stereo not drawn)	2	-1	11	-4	33*
O=C(c1ccccc1Cl)N1CCSCCS1(=O)=O	1	2	/	/	2
COC(=O)c1ccc(N)c2c(N)ccc(C(=O)OC)c12	-9	5	/	/	-7
Nc1cccc(N2C(=O)c3cccc4c(N)ccc(c34)C2=O)c1	-28	113*	11	7	-88
SMILES	MBD2 inh	PRMT1 inh	PfGluPho inh	PfM18AAP inh	UHRF1 MBD2 ctr
CCc1ccc2nc3nc(C)cc(C)c3c(N)c2c1	3	-3	0	-1	22*
Cc1cc(C)c(-c2cc(NC(=O)COC(=O)c3ccc(NC(=O)CC#N)cc3)n(-c3ccccc3)n2)cc1C	11	1	-4	/	26*
S=C(Nc1ccc(Nc2ccccc2)cc1)Nc1ccccn1	2	23*	9	1	3
CC(C)(C)c1ccc(OCCCN2CCCC2)cc1	3	8	-12	4	24*
O=C1N[C@@H](c2ccccc2)COC(=O)[C@@H](Cc2ccc(F)cc2)C/C=C\C[C@@H]1CC(=O)N(CCO)Cc1ccccc1	-2	0	12	/	-2
CC(C)NC(=O)N[C@H]1C[C@@H]2O[C@H](CO)CC[C@@H]2O[C@@H]1CCc1ccc(-c2ccccc2F)cc1	-6	3	/	/	7
O=C(NCC(c1cccs1)N1CCOCC1)c1cn(-c2ccccc2)nc1-c1ccccc1 (stereo not drawn)	2	3	1	/	3
CC1(c2nnnn2Cc2ccccc2)CCC(=O)N1CCc1ccc(O)cc1 (stereo not drawn)	6	1	/	/	24*
Cc1cc(N/N=C\c2ccccc2)nc(-c2ccccc2O)n1	0	-2	18	11	-2
Cc1[nH]n(-c2ccccc2)c(=O)c1C(c1cccc([N+](=O)[O-])c1)c1c(C)[nH]n(-c2ccccc2)c1=O	-4	3	-23	25	16
Cc1oc2c(c(C)cc3oc(=O)c(CC(=O)NCC(=O)NCC(=O)NCC(C)O)c(C)c32)c1C (stereo not drawn)	-8	1	-3	4	65*
C=CCN(C(=O)[C@@H](CCCC)[C@@H](O)c1ccc2ccccc2c1)c1ccccc1	0	-3	/	/	2
COc1ccc2cc(-c3cccc4[nH]cc(C)c34)ccc2c1	2	6	/	/	0
Cc1ccc(-n2c(SCC(=O)Nc3ccc(S(=O)(=O)Nc4cc(C)nc(C)n4)cc3)nnc2-c2cccs2)cc1	-6	5	/	/	1
Cc1cc(NS(=O)(=O)c2ccc(NC(=O)NC(C)(C(F)(F)F)C(F)(F)F)cc2)no1	9	6	-10	4	21*
COC(=O)c1c(NC(=O)C(C)C)sc(C(=O)N2CCOCC2)c1C	-3	4	3	31*	-1
CC(C)CCNCC(O)CON=C1c2ccccc2-c2ccccc21 (stereo not drawn)	-2	-1	-6	-1	25*
CC(C)NC(=O)c1cc2cc(Br)ccc2oc1=O	0	-2	11	0	0
COc1ccc(-n2cc(-c3ccc(Br)cc3)[nH]c2=S)cc1	-11	3	13	14	-2
Clc1cccc(C2Nc3cccc4cccc(c34)N2)c1	-2	10	21	32*	-2
CN1C(=O)c2cc(NS(C)(=O)=O)ccc2OC[C@H]2O[C@@H](CC(=O)NCc3ccc(-c4ccccc4)cc3)CC[C@@H]21	11	4	/	/	8
CCOc1ccccc1C(=O)NCC(=O)NNC(=O)c1cccs1	-1	-1	-7	/	21*
O=S(=O)(c1ccc2nc(Nc3ccccc3)ccc2c1)N1CCCCC1	11	2	31	3	23*
COc1cccc(CN(C)C(=O)c2cccnc2SC)c1OC	9	6	2	2	26*
Cc1ccc(NC(=O)CSc2nnc(-c3cccnc3)n2Cc2ccco2)c(C)c1	-1	-2	/	/	0
CCCCNc1c(-c2ccc(SC3CCCCC3)c(OC)c2)nc2ccc(Cl)cn12	10	2	29	/	24*
CCCN1CCS(=O)(=O)N(Cc2cn(Cc3ccc(C)cc3)nn2)C(C(=O)OC)C1 (stereo not drawn)	7	-2	/	/	13
COc1ccc2c(c1OC)C(=O)OC2	6	-2	12	0	0
COc1cccc(C#Cc2ccc3c(c2)O[C@H](CN(C)S(=O)(=O)c2ccccc2F)[C@H](C)CN([C@H](C)CO)S3(=O)=O)c1	-5	-4	8	/	21*
